Measurements taken from the supplement of paper PMC10498489.
Among all 2,300 compounds or so, about 330 (14%) showed activity.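 The calls were made as follows: active = median modified Z-score above 1.96; inactive = 1.96 or below.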 Not all results are given here.

Tested on: HepG2 Srxn1-GFP reporter cells (+30 nM CDDO-Me)
Assay: Srxn1-GFP intensity median modified Z-score relative to plate median; higher = stronger NRF2 / oxidative stress reporter activation, active = hit call of the paper
Settings: 10 µM; exposure time: 24h
Procedure, shortened: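 In 96-well plates holding 20,000 HepG2 Srxn1-GFP BAC reporter cells per well, compound at 10 μM and an NRF2 activator at 30 nM were added together for 24 h, with DMSO at ≤0.1%, across three replicate plates. After fixation in formaldehyde and Hoechst staining, confocal images were analysed cell by cell for cytoplasmic GFP, and images containing under 100 cells were excluded. Values are replicate medians of the per-plate modified Z-score of GFP intensity, scaled by 1.4826 × median absolute deviation.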

How did the “Srxn1-GFP intensity median modified Z-score” value turn out when `CCCCCCCCCCCCCCCC(=O)OCC(O)c1oc(O)c(O)c1O` (stereo not drawn) [euspeclibcmpd862] was run?
Its value is -0.777 (inactive).

Which “Srxn1-GFP intensity median modified Z-score” value does the source give for `COc1ccc(CCN(C)CCCC(C#N)(c2ccc(OC)c(OC)c2)C(C)C)cc1OC` (stereo unspecified) [euspeclibcmpd958] here?
Its value is 5.38 (active).

For `C=C1CCC(c2cc(O)oc2O)C(=O)CCC2C1CC2(C)C` (stereo unspecified) [euspeclibcmpd1822], which “Srxn1-GFP intensity median modified Z-score” value is on record?
The value was -0.357 (inactive).

How did the “Srxn1-GFP intensity median modified Z-score” value turn out when `CON=C(C(=O)NC1C(=O)N2C(C(=O)O)=C(CSC(=O)c3ccco3)CSC12)c1csc(=N)[nH]1` (stereo unspecified) [euspeclibcmpd692] was run?
Its value is -0.296 (inactive).

`COc1ccc(C(=O)/C=C/c2ccccc2)cc1` [euspeclibcmpd1565] was tested. Which “Srxn1-GFP intensity median modified Z-score” value did it give?
The value was 26.7 (active).

For `OC(COC(c1ccccc1)c1ccccc1)CN1CCN(/C=C/Cc2ccccc2)CC1` (stereo unspecified), which “Srxn1-GFP intensity median modified Z-score” value is on record?
Its value is 0.401 (inactive).

How did the “Srxn1-GFP intensity median modified Z-score” value turn out when `COc1ccc(-c2oc3cc(OC)c(OC)c(OC)c3c(=O)c2OC)cc1OC` [euspeclibcmpd1579] was run?
Its value is 0.934 (inactive).

Which “Srxn1-GFP intensity median modified Z-score” value does the source give for `CCCCC(CC)CN=C(N)N=C(N)NCCCCCCN=C(N)N=C(N)NCC(CC)CCCC` (stereo unspecified) [euspeclibcmpd2037] here?
The value was 0.191 (inactive).

For `Oc1ccc2c(c1)OCC1(O)Cc3cc(O)c(O)cc3C21` (stereo unspecified) [euspeclibcmpd1416], which “Srxn1-GFP intensity median modified Z-score” value is on record?
Its value is 1.37 (inactive).

For `O=c1c2c3c(sc2nc(SCc2ccc(Cl)c(Cl)c2)n1-c1ccccc1)CCCC3`, which “Srxn1-GFP intensity median modified Z-score” value is on record?
The value was 1.55 (inactive).

`N=c1ccn(C2CSC(CO)O2)c(=O)[nH]1` (stereo unspecified) [euspeclibcmpd613] was tested. Which “Srxn1-GFP intensity median modified Z-score” value did it give?
Its value is -0.762 (inactive).

How did the “Srxn1-GFP intensity median modified Z-score” value turn out when `CN(C)c1ccc(O)c2c1C[C@H]1C[C@H]3C(N(C)C)C(=O)C(C(N)=O)C(=O)[C@@]3(O)C(=O)C1C2=O` (stereo partly specified) [euspeclibcmpd201] was run?
Its value is -0.262 (inactive).

Which “Srxn1-GFP intensity median modified Z-score” value does the source give for `O=c1c(O)c(-c2ccc(O)c(O)c2)oc2cc(O)cc(O)c12` here?
Its value is 0.376 (inactive).

`COC(=O)C(Cc1ccccc1)NC(=O)C(N)CC(=O)O` (stereo unspecified) [euspeclibcmpd740] was tested. Which “Srxn1-GFP intensity median modified Z-score” value did it give?
The value was -0.355 (inactive).

With `CCCCCCCC/C=C/CCCCCCCCOP(=O)(O)OCC[N+](C)(C)C` [euspeclibcmpd1773] as the compound, how does the “Srxn1-GFP intensity median modified Z-score” value read?
The value was 1.28 (inactive).

For `COc1cc(-c2coc3cc(O)c(OC)c(O)c3c2=O)cc(O)c1OC` [euspeclibcmpd1394], which “Srxn1-GFP intensity median modified Z-score” value is on record?
Its value is 1.24 (inactive).

With `CCCCC(=O)O[C@]1(C(=O)CO)CCC2C3CC=C4CC(=O)CC[C@]4(C)C3[C@@H](O)C[C@@]21C` (stereo partly specified) [euspeclibcmpd786] as the compound, how does the “Srxn1-GFP intensity median modified Z-score” value read?
The value was -0.698 (inactive).

`C[C@H]1O[C@H](O[C@H]2[C@H](O)[C@@H](O)[C@@H](O[C@H]3[C@H](O)[C@@H](O)C(O)O[C@@H]3CO)O[C@@H]2CO)[C@H](O)[C@@H](O)[C@@H]1N[C@H]1C=C(CO)[C@@H](O)[C@H](O)[C@H]1O` (stereo partly drawn) [euspeclibcmpd430] was tested. Which “Srxn1-GFP intensity median modified Z-score” value did it give?
The value was -0.321 (inactive).

For `CC=C(C(=CC)c1ccc(O)cc1)c1ccc(O)cc1` [euspeclibcmpd91], which “Srxn1-GFP intensity median modified Z-score” value is on record?
The value was 13.6 (active).

With `O=C(O)C1CSCN1C(O)c1ccc(O)[nH]1` (stereo unspecified) [euspeclibcmpd1087] as the compound, how does the “Srxn1-GFP intensity median modified Z-score” value read?
The value was -0.1 (inactive).

With `N=c1ccn2c(n1)O[C@@H]1[C@@H](O)[C@H](CO)O[C@@H]12` [euspeclibcmpd1164] as the compound, how does the “Srxn1-GFP intensity median modified Z-score” value read?
Its value is 0.441 (inactive).

Which “Srxn1-GFP intensity median modified Z-score” value does the source give for `CCN(CC)C(=O)C(C#N)=Cc1cc(O)c(O)c([N+](=O)[O-])c1` [euspeclibcmpd861] here?
The value was -0.942 (inactive).

Which “Srxn1-GFP intensity median modified Z-score” value does the source give for `O=C(O)c1ccc(S(=O)(=O)N(Cl)Cl)cc1` [euspeclibcmpd144] here?
Its value is -0.332 (inactive).

Which “Srxn1-GFP intensity median modified Z-score” value does the source give for `N=c1[nH]c(=O)c2c(CCc3ccc(C(=O)NC(CCC(=O)O)C(=O)O)cc3)c[nH]c2[nH]1` (stereo not drawn) [euspeclibcmpd2345] here?
The value was -0.108 (inactive).

With `Nc1ccc(S(=O)(=O)N=c2cnc3ccccc3[nH]2)cc1` [euspeclibcmpd2157] as the compound, how does the “Srxn1-GFP intensity median modified Z-score” value read?
Its value is 0.000648 (inactive).

For `CC(=O)N=c1[nH]nc(S(N)(=O)=O)s1` [euspeclibcmpd48], which “Srxn1-GFP intensity median modified Z-score” value is on record?
Its value is 0.382 (inactive).

Which “Srxn1-GFP intensity median modified Z-score” value does the source give for `CN1CCC(=C2c3ccccc3CCc3sccc32)CC1` [euspeclibcmpd488] here?
Its value is 0.0303 (inactive).

`CC1C(=NO)C[C@@H]2C[C@H]1C2(C)C` (stereo partly specified) [euspeclibcmpd1398] was tested. Which “Srxn1-GFP intensity median modified Z-score” value did it give?
Its value is -0.67 (inactive).

How did the “Srxn1-GFP intensity median modified Z-score” value turn out when `CCCCCCCCCCCCCCCCOP(=O)(O)OCC[N+](C)(C)C` [euspeclibcmpd1120] was run?
Its value is 1.47 (inactive).

How did the “Srxn1-GFP intensity median modified Z-score” value turn out when `Cc1ccc2cccc(OC(=O)c3ccccc3)c2n1` was run?
Its value is 1.25 (inactive).

`CC(C)(C)CC(=O)OCC(=O)[C@@]1(O)CCC2C3CC=C4CC(=O)C=C[C@]4(C)C3[C@@H](O)C[C@@]21C` (stereo partly specified) [euspeclibcmpd2328] was tested. Which “Srxn1-GFP intensity median modified Z-score” value did it give?
The value was -0.406 (inactive).

How did the “Srxn1-GFP intensity median modified Z-score” value turn out when `CN=C(C[N+](=O)[O-])NCCSCc1ccc(CN(C)C)o1` [euspeclibcmpd2160] was run?
The value was -0.118 (inactive).

How did the “Srxn1-GFP intensity median modified Z-score” value turn out when `C[C@]12CCC3c4ccc(O)cc4CCC3C1C[C@@H](O)[C@@H]2O` (stereo partly specified) [euspeclibcmpd2155] was run?
The value was -0.253 (inactive).

For `Oc1c(I)cc(Cl)c2cccnc12` [euspeclibcmpd705], which “Srxn1-GFP intensity median modified Z-score” value is on record?
The value was 2.87 (active).

How did the “Srxn1-GFP intensity median modified Z-score” value turn out when `COc1ccc(-c2coc3cc(O)ccc3c2=O)c(OC)c1` [euspeclibcmpd1838] was run?
Its value is 1.83 (inactive).

`COC(=O)C[C@H]1C2(C)CC34OC5(C)O[C@@]6([C@H](OC(C)=O)C(OC(C)=O)[C@]7(C)C(C(C(=O)C(C)C)C(=O)O[C@H]7c7ccoc7)[C@@]6(O5)[C@H](OC(C)=O)[C@@]3(O)C2OC(=O)C(C)C)[C@]14C` (stereo partly specified) [euspeclibcmpd1593] was tested. Which “Srxn1-GFP intensity median modified Z-score” value did it give?
Its value is 0.648 (inactive).

For `NC(=O)NC(CCC(=O)O)C(=O)O` (stereo unspecified) [euspeclibcmpd1209], which “Srxn1-GFP intensity median modified Z-score” value is on record?
Its value is 0.184 (inactive).

`Oc1c(I)cc(Cl)c2cccnc12` was tested. Which “Srxn1-GFP intensity median modified Z-score” value did it give?
The value was 1.31 (inactive).

How did the “Srxn1-GFP intensity median modified Z-score” value turn out when `OC[C@H]1O[C@@H](O[C@@H]2[C@@H](CO)O[C@](O)(CO)[C@H]2O)[C@H](O)[C@@H](O)[C@H]1O` [euspeclibcmpd170] was run?
The value was 0.208 (inactive).

`CCCCc1c(O)n(-c2ccccc2)n(-c2ccccc2)c1=O` [euspeclibcmpd235] was tested. Which “Srxn1-GFP intensity median modified Z-score” value did it give?
Its value is 0.115 (inactive).

How did the “Srxn1-GFP intensity median modified Z-score” value turn out when `CC(=O)OCC(OC(C)=O)C(OC(C)=O)C(OC(C)=O)C(OC(C)=O)C(COC(C)=O)OC(C)=O` (stereo unspecified) [euspeclibcmpd1364] was run?
Its value is -0.434 (inactive).

With `N=c1[nH]c(=O)c2ncn(CCC(CO)CO)c2[nH]1` [euspeclibcmpd464] as the compound, how does the “Srxn1-GFP intensity median modified Z-score” value read?
The value was 0.273 (inactive).

Which “Srxn1-GFP intensity median modified Z-score” value does the source give for `O=C1OC(CN2CCOCC2)CN1/N=C/c1ccc([N+](=O)[O-])o1` (stereo unspecified) [euspeclibcmpd1273] here?
The value was 0.605 (inactive).

For `O=C(O)Cc1cc(I)c(Oc2ccc(O)c(I)c2)c(I)c1` [euspeclibcmpd1243], which “Srxn1-GFP intensity median modified Z-score” value is on record?
The value was 8.98 (active).

For `O=C(CCc1ccc(O)cc1)c1c(O)cc(O)cc1O` [euspeclibcmpd1518], which “Srxn1-GFP intensity median modified Z-score” value is on record?
Its value is 16.3 (active).

With `Nc1ccc(S(=O)(=O)Nc2ccc([N+](=O)[O-])cc2)cc1` as the compound, how does the “Srxn1-GFP intensity median modified Z-score” value read?
The value was 1.07 (inactive).

How did the “Srxn1-GFP intensity median modified Z-score” value turn out when `S=c1ccss1` [euspeclibcmpd2055] was run?
Its value is 7.86 (active).

`COc1ccc(C(C)C(=O)c2ccc(O)cc2O)cc1` (stereo unspecified) [euspeclibcmpd1599] was tested. Which “Srxn1-GFP intensity median modified Z-score” value did it give?
Its value is 3.33 (active).

`C=C(C)c1cc(O)c(C)cc1O` [euspeclibcmpd1354] was tested. Which “Srxn1-GFP intensity median modified Z-score” value did it give?
The value was 6.7 (active).

With `O=C(C(O)CO)C(O)CO` (stereo unspecified) [euspeclibcmpd2280] as the compound, how does the “Srxn1-GFP intensity median modified Z-score” value read?
Its value is -0.0858 (inactive).

How did the “Srxn1-GFP intensity median modified Z-score” value turn out when `O=c1cc(-c2cc(O)c(O)c(O)c2)oc2cc(O)cc(O)c12` [euspeclibcmpd1548] was run?
The value was -0.459 (inactive).
